# Test results published in PubChem BioAssay (Tox21).
# Values joined by “and” are separate entries in the source; they are usually repeats but may differ in a detail not shown here. Equal entries are not always repeated. Inconclusive results are not listed. Where a call stands in place of a potency, no number is given. Some compounds were tested as several samples or in several runs, with calls that do not always agree. Active and inactive are the calls of the source. Unless noted, calls come from the whole dose curve; as a rule, active = well fitted curve in the direction sought with a large enough effect in the repeat runs; inconclusive = weak or mixed curves; inactive = no such curve, though single readings can be large; an effect the other way counts as inactive or inconclusive.
# What was measured:
# [1] = target: Thyrotropin-releasing hormone receptor (Homo sapiens) (UniProt P34981); assay: qHTS assay to identify small molecule agonists of the thyrotropin-releasing hormone receptor (TRHR) signaling pathway (AID 1346891; calls by dose curve; note: series mostly up to about 58 µM)
# Thyrotropin-releasing hormone receptor (Homo sapiens), sequence (P34981 whole entry, looked up): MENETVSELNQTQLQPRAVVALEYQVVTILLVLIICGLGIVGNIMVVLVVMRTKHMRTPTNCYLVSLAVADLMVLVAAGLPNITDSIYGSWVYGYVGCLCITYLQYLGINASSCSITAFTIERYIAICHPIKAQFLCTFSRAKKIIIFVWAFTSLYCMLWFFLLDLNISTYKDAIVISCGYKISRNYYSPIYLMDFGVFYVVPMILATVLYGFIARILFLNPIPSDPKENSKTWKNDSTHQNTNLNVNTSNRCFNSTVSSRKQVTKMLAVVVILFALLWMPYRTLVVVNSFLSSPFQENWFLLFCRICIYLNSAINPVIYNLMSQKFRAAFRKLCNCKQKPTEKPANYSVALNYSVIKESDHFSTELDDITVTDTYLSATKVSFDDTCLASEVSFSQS
# Outline: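 Screening of agonists relied on calcium signalling in HEK293 cells expressing human TRHR: dye loading 2 h at 37 °C preceded compound addition and a 3-min fluorescence time course.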
# [2] = Human pregnane X receptor (PXR) small molecule agonists, qHTS cell viability counter screen (AID 1346977); note: nearly all actives have a fitted effect of over 50% in size
# Outline: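 Tox21 qHTS format; PXR-Luc HepG2, 2,000/well, charcoal-stripped FBS 5%. Cpd exposure 24hr. Read: CellTiter-Fluor fluorescence, multiplexed with luciferase.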
# [3] = Caspase-3/7 induction in HepG2 cells by small molecules, qHTS assay (AID 1346978); note: nearly all actives have a fitted effect of over 15% in size
# Outline: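 Caspase-3/7 induction was measured by Caspase-Glo 3/7 luminescence (30 min, room temperature) after a 17 hr compound exposure of wild-type HepG2 cells seeded at 2,000 per well and pre-incubated 5 hr.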
# [4] = Caspase-3/7 induction in CHO-K1 cells by small molecules, qHTS cell viability counter screen (AID 1346979); note: nearly all actives have a fitted effect of over 35% in size
# Outline: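 CellTiter-Fluor viability check, qHTS format: wild-type CHO-K1, 16hr compound treatment, 1hr reagent incubation, fluorescence read.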
# [5] = Caspase-3/7 induction in CHO-K1 cells by small molecules, qHTS assay (AID 1346980); note: nearly all actives have a fitted effect of over 15% in size
# Outline: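 Luminescent Caspase-Glo 3/7 read (30min, room temperature) quantified apoptosis induction. Cells were wild-type CHO-K1, treated with compound for 17hr at 37 C and 5% CO2.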
# [6] = Caspase-3/7 induction in HepG2 cells by small molecules, qHTS cell viability counter screen (AID 1346981); note: series mostly up to about 92 µM; nearly all actives have a fitted effect of over 30% in size
# Outline: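 Wild-type HepG2 cells (2,000/well) were allowed to settle for 5 hr at 37 C, 5% CO2, then dosed with compounds in DMSO by pin transfer. After 16 hr at 37 C, CellTiter-Fluor was added and fluorescence read 1 hr later.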
# [7] = target: Nuclear receptor subfamily 1 group I member 2 (Homo sapiens) (UniProt O75469); assay: Human pregnane X receptor (PXR) small molecule agonists, qHTS assay (AID 1346982); note: nearly all actives have a fitted effect of over 35% in size; note: potency is the fitted concentration of half-maximal effect
# Nuclear receptor subfamily 1 group I member 2 (Homo sapiens), sequence (O75469 whole entry, looked up): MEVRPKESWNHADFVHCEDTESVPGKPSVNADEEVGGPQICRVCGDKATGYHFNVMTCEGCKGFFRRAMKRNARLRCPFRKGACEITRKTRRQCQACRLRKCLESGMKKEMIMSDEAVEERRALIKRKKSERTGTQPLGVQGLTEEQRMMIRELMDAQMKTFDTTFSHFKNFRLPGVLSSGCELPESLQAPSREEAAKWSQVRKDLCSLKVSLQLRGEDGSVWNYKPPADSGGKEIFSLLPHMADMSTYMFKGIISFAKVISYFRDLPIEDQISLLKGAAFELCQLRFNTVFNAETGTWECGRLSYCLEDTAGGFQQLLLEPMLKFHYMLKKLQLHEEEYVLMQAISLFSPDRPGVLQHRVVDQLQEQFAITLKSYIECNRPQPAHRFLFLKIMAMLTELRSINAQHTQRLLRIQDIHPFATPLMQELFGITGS
# Outline: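 PXR-Luc HepG2 cells (CYP3A4 promoter-driven luciferase) were seeded in medium with 5% charcoal-stripped FBS, left 5 hr at 37 C, then exposed to compounds in DMSO for 24 hr. Luminescence was read after ONE-Glo addition.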
# [8] = target: Acetylcholinesterase (Homo sapiens) (UniProt P22303); assay: Acetylcholinesterase (AChE) small molecule antagonists: colormetric cell-based qHTS assay (AID 1347395; calls by dose curve; note: nearly all actives have a fitted effect of over 30% in size; note: potency is the fitted concentration of half-maximal effect)
# Acetylcholinesterase (Homo sapiens), sequence (P22303 whole entry, looked up): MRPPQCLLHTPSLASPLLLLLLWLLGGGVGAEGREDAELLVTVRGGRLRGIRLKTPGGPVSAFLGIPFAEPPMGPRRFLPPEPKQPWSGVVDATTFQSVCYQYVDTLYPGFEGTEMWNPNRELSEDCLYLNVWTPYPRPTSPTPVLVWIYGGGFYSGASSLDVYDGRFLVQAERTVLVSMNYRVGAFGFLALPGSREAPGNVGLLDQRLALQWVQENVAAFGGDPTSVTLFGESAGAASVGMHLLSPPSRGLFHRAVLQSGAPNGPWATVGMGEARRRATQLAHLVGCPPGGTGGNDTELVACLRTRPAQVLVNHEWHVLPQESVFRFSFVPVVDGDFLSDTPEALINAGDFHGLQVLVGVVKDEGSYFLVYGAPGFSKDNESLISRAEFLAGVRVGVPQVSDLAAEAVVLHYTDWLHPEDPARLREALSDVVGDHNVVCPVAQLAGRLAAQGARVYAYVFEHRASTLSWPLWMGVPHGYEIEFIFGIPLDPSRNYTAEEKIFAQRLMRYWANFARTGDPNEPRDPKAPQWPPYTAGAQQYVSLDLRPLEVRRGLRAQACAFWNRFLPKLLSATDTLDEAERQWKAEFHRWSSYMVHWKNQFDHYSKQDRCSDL
# Outline: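 AChE inhibition read colorimetrically via DTNB–thiocholine in SH-SY5Y cells. Compound 30 min, substrate 90 min, both 37 C.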
# [9] = target: Acetylcholinesterase (Homo sapiens) (UniProt P22303); assay: Acetylcholinesterase (AChE) small molecule antagonists: enzyme-based qHTS assay (AID 1347397; calls by dose curve; note: nearly all actives have a fitted effect of over 55% in size); details: Potency: AChE enzyme activity inhibition
# Outline: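 Absorbance-based detection of thiocholine with DTNB served as the read-out. Recombinant human AChE was exposed to compound for 30 min at RT before a 10 min RT incubation with acetylthiocholine.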
# [10] = target: Acetylcholinesterase (Homo sapiens) (UniProt P22303); assay: Acetylcholinesterase (AChE) small molecule antagonists: fluorescence cell-based qHTS assay (AID 1347398; calls by dose curve; note: nearly all actives have a fitted effect of over 50% in size; note: potency is the fitted concentration of half-maximal effect); details: Potency: AChE activity
# Outline: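 Fluorimetric cell-based assay: intact SH-SY5Y cells, 30 min compound preincubation at 37 C, acetylthiocholine substrate with thiol probe Thiolite Green, 40 min RT development, fluorescence 490/520 nm.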
# [11] = target: Acetylcholinesterase (Homo sapiens) (UniProt P22303); assay: Acetylcholinesterase (AChE) small molecule antagonists: enzyme-based qHTS assay with human liver microsomes (AID 1347399; calls by dose curve; note: nearly all actives have a fitted effect of over 60% in size; note: potency is the fitted concentration of half-maximal effect); details: Potency: qHTS inhibition
# Outline: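 Recombinant human AChE (50 mU/mL in the enzyme mix) and human liver microsomes (0.25 mg/mL final) were preincubated with compound and NADPH (0.25 mg/mL final) for 30 min at 37 C. Acetylthiocholine/DTNB was then added; thiocholine was read colorimetrically after 10 min at room temperature.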
# [12] = target: Cytochrome P450 2D6 (Homo sapiens) (UniProt P10635); assay: Cytochrome P450 Family 2 Subfamily D Member 6 (CYP2D6) small molecule antagonists: luciferase reporter qHTS assay (AID 1671196); note: nearly all actives have a fitted effect of over 50% in size; note: potency is the fitted concentration of half-maximal effect
# Cytochrome P450 2D6 (Homo sapiens), sequence (P10635 whole entry, looked up): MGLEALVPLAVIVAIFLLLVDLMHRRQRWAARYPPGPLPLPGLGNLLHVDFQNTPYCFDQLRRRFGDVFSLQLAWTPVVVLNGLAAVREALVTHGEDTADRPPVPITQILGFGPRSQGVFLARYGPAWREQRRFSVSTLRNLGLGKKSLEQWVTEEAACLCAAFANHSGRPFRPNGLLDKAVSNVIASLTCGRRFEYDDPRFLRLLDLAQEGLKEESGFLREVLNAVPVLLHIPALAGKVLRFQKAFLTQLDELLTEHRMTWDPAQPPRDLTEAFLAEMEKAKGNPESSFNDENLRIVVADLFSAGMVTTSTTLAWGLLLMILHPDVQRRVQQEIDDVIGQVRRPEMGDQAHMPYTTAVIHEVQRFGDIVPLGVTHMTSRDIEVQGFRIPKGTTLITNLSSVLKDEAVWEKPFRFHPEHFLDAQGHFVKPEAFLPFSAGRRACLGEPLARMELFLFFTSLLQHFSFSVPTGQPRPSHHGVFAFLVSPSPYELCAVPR
# Outline: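 CYP2D6 enzyme–substrate mix was held with compound for 10 min at room temperature, then NADPH regeneration solution was added and the reaction ran 1 h at room temperature. Luciferin product was detected by luminescence after 20 min with detection reagent.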
# [13] = target: Cytochrome P450 2C19 (Homo sapiens) (UniProt P33261); assay: Cytochrome P450 Family 2 Subfamily C Member 19 (CYP2C19) small molecule antagonists: luciferase reporter qHTS assay (AID 1671197); note: nearly all actives have a fitted effect of over 65% in size; note: potency is the fitted concentration of half-maximal effect
# Cytochrome P450 2C19 (Homo sapiens), sequence (P33261 whole entry, looked up): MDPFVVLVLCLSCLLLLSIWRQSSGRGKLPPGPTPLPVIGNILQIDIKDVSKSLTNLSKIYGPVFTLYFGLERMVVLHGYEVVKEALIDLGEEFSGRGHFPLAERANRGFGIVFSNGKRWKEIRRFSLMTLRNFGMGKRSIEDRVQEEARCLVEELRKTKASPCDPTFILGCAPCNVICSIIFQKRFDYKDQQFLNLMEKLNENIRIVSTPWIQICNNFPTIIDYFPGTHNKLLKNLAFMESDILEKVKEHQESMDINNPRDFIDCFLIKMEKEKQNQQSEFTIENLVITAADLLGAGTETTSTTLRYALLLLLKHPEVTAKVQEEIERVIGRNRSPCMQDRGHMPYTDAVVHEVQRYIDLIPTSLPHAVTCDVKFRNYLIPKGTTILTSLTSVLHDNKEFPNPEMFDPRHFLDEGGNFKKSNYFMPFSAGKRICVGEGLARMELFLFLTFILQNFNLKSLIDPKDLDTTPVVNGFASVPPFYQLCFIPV
# Outline: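 P450-Glo CYP2C19 system: enzyme-substrate mix with compound 10 min at room temperature, then NADPH regeneration solution, 1 h at 37C. Proluciferin-to-luciferin conversion detected by luminescence after 20 min with detection reagent; ketoconazole as positive control.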
# [14] = target: Cytochrome P450 2C9 (Homo sapiens) (UniProt P11712); assay: Cytochrome P450 Family 2 Subfamily C Member 9 (CYP2C9) small molecule antagonists: luciferase reporter qHTS assay (AID 1671198); note: nearly all actives have a fitted effect of over 50% in size; note: potency is the fitted concentration of half-maximal effect
# Outline: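 Enzyme-substrate mix preincubated with compound 10 min at room temperature; reaction started with NADPH regeneration solution, 1 h 37C. Luminescent luciferin product read after 20 min detection reagent.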
# [15] = target: Voltage-gated inwardly rectifying potassium channel KCNH2 (Homo sapiens) (UniProt Q12809); assay: Human Ether-a-go-go-Related Gene (hERG) channel small molecule antagonists: fluorescence cell-based qHTS assay (AID 1671200)
# Voltage-gated inwardly rectifying potassium channel KCNH2 (Homo sapiens), sequence (Q12809 whole entry, looked up): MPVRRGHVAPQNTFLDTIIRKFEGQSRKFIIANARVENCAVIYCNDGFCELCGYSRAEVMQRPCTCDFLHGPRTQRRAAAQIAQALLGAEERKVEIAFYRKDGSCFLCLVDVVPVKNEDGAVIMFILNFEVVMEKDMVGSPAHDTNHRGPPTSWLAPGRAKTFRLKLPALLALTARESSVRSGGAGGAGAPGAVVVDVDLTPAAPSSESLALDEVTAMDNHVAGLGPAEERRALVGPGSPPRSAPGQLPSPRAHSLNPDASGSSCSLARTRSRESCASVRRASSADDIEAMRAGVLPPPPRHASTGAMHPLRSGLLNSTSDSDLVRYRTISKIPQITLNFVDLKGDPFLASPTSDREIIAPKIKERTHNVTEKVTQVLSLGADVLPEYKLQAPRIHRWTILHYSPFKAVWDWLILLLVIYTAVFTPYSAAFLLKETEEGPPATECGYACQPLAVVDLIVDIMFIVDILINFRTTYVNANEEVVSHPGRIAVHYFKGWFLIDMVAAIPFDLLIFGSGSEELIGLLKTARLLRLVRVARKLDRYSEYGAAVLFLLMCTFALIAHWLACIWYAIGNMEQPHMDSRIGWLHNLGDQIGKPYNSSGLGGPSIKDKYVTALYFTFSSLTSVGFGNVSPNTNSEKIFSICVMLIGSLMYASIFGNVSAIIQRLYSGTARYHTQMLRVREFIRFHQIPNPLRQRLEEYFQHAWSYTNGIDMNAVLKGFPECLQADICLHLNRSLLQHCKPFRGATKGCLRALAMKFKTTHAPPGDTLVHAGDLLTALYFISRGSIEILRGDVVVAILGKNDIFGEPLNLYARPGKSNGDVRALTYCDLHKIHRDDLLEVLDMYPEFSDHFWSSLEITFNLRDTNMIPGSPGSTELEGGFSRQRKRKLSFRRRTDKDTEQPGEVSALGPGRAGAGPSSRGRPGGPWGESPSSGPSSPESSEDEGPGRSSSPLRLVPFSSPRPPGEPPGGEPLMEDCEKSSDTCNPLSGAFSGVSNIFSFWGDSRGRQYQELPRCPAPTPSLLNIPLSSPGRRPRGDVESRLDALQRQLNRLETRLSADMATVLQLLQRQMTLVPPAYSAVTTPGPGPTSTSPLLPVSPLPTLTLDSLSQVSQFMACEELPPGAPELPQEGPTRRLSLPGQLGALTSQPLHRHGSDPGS
# Outline: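 Kinetic two-minute fluorescence traces, sampled at 1 s, were collected following thallium stimulus of U2OS cells (1000 per well) that had been cultured overnight at 37 C and loaded with FluxOR II.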
# [16] = target: Cytochrome P450 3A4 (Homo sapiens) (UniProt P08684); assay: Cytochrome P450 Family 3 Subfamily A Member 4 (CYP3A4) small molecule antagonists: luciferase reporter qHTS assay (AID 1671201); note: nearly all actives have a fitted effect of over 50% in size; note: potency is the fitted concentration of half-maximal effect
# Outline: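 Proluciferin-to-luciferin conversion by CYP3A4, NADPH-regenerated, 1 h RT; luminescence read as RLU. Ketoconazole as control.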
# [17] = target: Nuclear receptor subfamily 1 group I member 2 (Rattus norvegicus) (UniProt Q9R1A7); assay: Rat pregnane X receptor (rPXR) activation by small molecules, qHTS assay (AID 1346983); details: rPXR luciferase reporter cells, One-Glo luminescence, 24 h; max activation: stronger effect = higher value; note: nearly all actives have a fitted effect of over 20% in size
# Nuclear receptor subfamily 1 group I member 2 (Rattus norvegicus), sequence (Q9R1A7 whole entry, looked up): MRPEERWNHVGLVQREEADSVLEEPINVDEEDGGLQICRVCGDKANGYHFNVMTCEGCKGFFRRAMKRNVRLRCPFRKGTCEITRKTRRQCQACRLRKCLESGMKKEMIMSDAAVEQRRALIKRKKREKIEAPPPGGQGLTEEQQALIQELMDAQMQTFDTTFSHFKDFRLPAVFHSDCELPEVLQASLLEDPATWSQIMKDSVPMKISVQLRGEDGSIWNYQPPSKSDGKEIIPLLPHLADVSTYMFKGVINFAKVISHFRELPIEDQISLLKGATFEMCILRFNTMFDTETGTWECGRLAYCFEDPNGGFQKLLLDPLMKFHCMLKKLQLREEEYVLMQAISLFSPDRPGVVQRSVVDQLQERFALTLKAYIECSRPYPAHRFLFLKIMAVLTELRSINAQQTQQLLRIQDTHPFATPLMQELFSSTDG
# Outline: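 Luminescent readout (One-Glo luciferase, 30 min room temperature) followed 24 hr compound treatment at 37 C of rPXR cells plated 2,000 per well and preincubated 5hr; qHTS format with compounds delivered in DMSO.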
# [18] = target: Nuclear receptor subfamily 1 group I member 2 (Homo sapiens) (UniProt O75469); assay: CYP3A4 induction through human pregnane X receptor (PXR) by small molecules, qHTS assay (AID 1346984); note: nearly all actives have a fitted effect of over 40% in size
# Outline: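 DPX-2 cells (HepG2 co-transfected with PXR and CYP3A4 promoter-luciferase) treated with compounds 24 h at 37C; luciferin-IPA CYP3A4 substrate 3uM final added for 3 h, then One-Glo; luminescence read. qHTS format.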
# [19] = target: Nuclear receptor subfamily 1 group I member 2 (Homo sapiens) (UniProt O75469); assay: Human pregnane X receptor (PXR) activation by small molecules, qHTS assay (AID 1346985); note: nearly all actives have a fitted effect of over 40% in size
# Outline: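 DPX-2 cells (HepG2 co-transfected with a PXR response element and a CYP3A4-promoter luciferase construct) were seeded at 2,000 per well, rested 5 hr at 37C, then exposed to DMSO-dissolved compounds for 24 hr. Activation was read as luciferase luminescence.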
# [20] = target: Cytochrome P450 1A2 (Homo sapiens) (UniProt P05177); assay: Cytochrome P450 Family 1 Subfamily A Member 2 (CYP1A2) small molecule antagonists: luciferase reporter qHTS assay (AID 1671199); note: nearly all actives have a fitted effect of over 50% in size; note: potency is the fitted concentration of half-maximal effect
# Cytochrome P450 1A2 (Homo sapiens), sequence (P05177 whole entry, looked up): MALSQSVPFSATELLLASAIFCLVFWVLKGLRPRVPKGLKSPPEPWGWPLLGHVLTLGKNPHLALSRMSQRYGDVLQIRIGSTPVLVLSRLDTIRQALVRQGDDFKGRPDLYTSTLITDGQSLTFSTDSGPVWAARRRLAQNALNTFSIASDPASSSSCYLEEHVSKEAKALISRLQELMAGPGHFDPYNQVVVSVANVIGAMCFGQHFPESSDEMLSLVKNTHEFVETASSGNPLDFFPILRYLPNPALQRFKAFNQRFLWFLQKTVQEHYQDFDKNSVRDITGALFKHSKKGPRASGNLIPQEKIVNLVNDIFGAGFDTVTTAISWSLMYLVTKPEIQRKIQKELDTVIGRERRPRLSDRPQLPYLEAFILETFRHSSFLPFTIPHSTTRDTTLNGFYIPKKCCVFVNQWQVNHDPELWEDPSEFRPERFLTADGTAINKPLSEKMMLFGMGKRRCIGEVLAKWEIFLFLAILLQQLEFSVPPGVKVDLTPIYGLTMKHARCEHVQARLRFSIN
# Outline: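 Human CYP1A2 activity measured with a P450-Glo proluciferin substrate; compounds in DMSO preincubated 10 min at room temperature with enzyme-substrate mix, then NADPH regeneration system added for 1 h. Luciferin detection reagent, 20 min, luminescence read.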
SMILES,outcome [1],Potency [2],outcome [3],Potency [4],outcome [5],Potency [6],Potency [7],Potency [8],Potency [9],Potency [10],Potency [11],Potency [12],Potency [13],Potency [14],Potency [15],Potency [16],max activation [17],Potency [18],Potency [19],Potency [20]
N#CN=C(N)N,inactive,inactive,inactive,inactive,inactive,inactive,inactive,inactive,inactive,inactive,inactive,inactive,inactive,inactive,inactive,inactive,,,,
FC(F)(F)c1ccc(Cl)cc1,inactive,inactive,inactive,inactive,inactive,inactive,inactive,inactive,inactive,inactive,inactive,inactive,inactive,inactive,inactive,inactive,,,,
Nc1nc(N)nc(NC2CC2)n1,inactive,inactive,inactive,inactive,inactive,inactive,inactive,inactive,inactive,inactive,inactive,inactive,inactive,inactive,inactive,inactive,-4.09% (inactive),inactive,inactive,
COP(=S)(OC)SCN1C(=O)c2ccccc2C1=O,inactive,inactive,inactive,inactive,inactive,inactive,inactive,71.5 µM (active) and 39.9 µM (active),inactive,inactive,,35.8 µM (active) and 35.6 µM (active) and 15.5 µM (active),715 nM (active) and 710 nM (active) and 436 nM (active),4.02 µM (active) and 2.52 µM (active) and 1.74 µM (active),inactive,,-1.79% (inactive),inactive,inactive,
ClCCOCCCl,inactive,inactive,inactive,inactive,inactive,inactive,inactive,inactive,inactive,inactive,inactive,inactive,inactive,inactive,inactive,inactive,,,,
O=C(O)c1cc(Oc2ccc(C(F)(F)F)cc2Cl)ccc1[N+](=O)[O-],inactive,inactive,inactive,inactive,inactive,inactive,inactive and 61.4 µM (active),inactive,inactive,inactive,inactive,inactive,inactive and 71 µM (active),21.9 µM (active) and 35.6 µM (active) and 31.9 µM (active),inactive,inactive,,,,inactive
Cc1cccc(C)c1N,inactive,inactive,inactive,inactive,inactive,inactive,inactive,inactive,inactive,inactive,inactive,11.1 µM (active) and inactive,inactive,inactive,inactive,inactive,,,,
OC[C@@H](O)[C@H]1O[C@@H]2O[C@H](C(Cl)(Cl)Cl)O[C@@H]2[C@H]1O,inactive,inactive,inactive,inactive,inactive,inactive,inactive,inactive,inactive,inactive,,inactive,35.5 µM (active) and inactive,inactive,inactive,inactive,-1.13% (inactive),inactive,inactive,inactive
OCc1ccco1,inactive,inactive,inactive,inactive,inactive,inactive,inactive,inactive,inactive,inactive,,inactive,inactive,inactive and 44.8 µM (active),inactive,inactive,,,,inactive
CCOP(=S)(OCC)Oc1cc(C)nc(C(C)C)n1,inactive,inactive,inactive,inactive,inactive,inactive,,31.9 µM (active) and 71 µM (active) and inactive,inactive,35.8 µM (active) and 56.4 µM (active),inactive and 8.71 µM (active),inactive,56.7 µM (active) and 502 nM (active) and 692 nM (active),35.8 µM (active) and 2.83 µM (active) and 2.45 µM (active),inactive,,0.813% (inactive),inactive,inactive,6.33 µM (active) and 4.07 µM (active)
CNC(=O)O/N=C/C(C)(C)SC,inactive,inactive,inactive,inactive,inactive,inactive,69.2 µM (active) and inactive,,,,,inactive,40.3 µM (active) and inactive,,inactive,inactive,,,,
C=CC#N,inactive,inactive,inactive,inactive,inactive,inactive,inactive,inactive,inactive,inactive,,inactive,inactive,inactive,inactive,inactive,,,,inactive
CNc1cnn(-c2cccc(C(F)(F)F)c2)c(=O)c1Cl,inactive,inactive,inactive,inactive,inactive,inactive,46.8 µM (active) and 34.4 µM (active),inactive,inactive,inactive,inactive,inactive,6.85 µM (active) and 31.7 µM (active),,inactive,34.3 µM (active),,,,
